{"source": "the supplement of paper PMC10849652", "note": "The full data set covers some 7,900 targets. This sample favours those with a hit. About 0.6% of all pairs of compound and target were hits. A number with no mark means an inactive call.", "data": [{"compound": "COC(=O)N[C@@H](C)CNc1nccc(-c2cn(C(C)C)nc2-c2cc(Cl)cc(NS(C)(=O)=O)c2F)n1 [encorafenib]", "assay": "log2 fold change, soluble protein after heating vs DMSO (PISA); higher = thermal stabilisation; K562 cells, 10 uM, 30 min; active = over 0.2 and 3.5 SD of the protein, either way, in both replicates (recomputed)", "procedure,_shortened": "(§1)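 K562 cells at 2×10^6 cells/mL were treated for 30 min with 10 μM compound, and aliquots were heated for 3 min over 48°C-58°C before pooling. Extraction used PBS with 0.5% NP-40 at 4°C, and soluble protein was the supernatant after 21,000xg for 90 min, measured by TMTpro 16plex LC-MS/MS with channel sums equalised. Thermal stability values, relative to control samples and from duplicates, are log2 fold changes.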", "values": [{"target": "LTV1 (UniProt Q96GA3)", "log2 fold change": 0.109}, {"target": "LMNB1 (UniProt P20700)", "log2 fold change": 0.016}, {"target": "LNPK (UniProt Q9C0E8)", "sequence (Q9C0E8 whole entry, looked up)": "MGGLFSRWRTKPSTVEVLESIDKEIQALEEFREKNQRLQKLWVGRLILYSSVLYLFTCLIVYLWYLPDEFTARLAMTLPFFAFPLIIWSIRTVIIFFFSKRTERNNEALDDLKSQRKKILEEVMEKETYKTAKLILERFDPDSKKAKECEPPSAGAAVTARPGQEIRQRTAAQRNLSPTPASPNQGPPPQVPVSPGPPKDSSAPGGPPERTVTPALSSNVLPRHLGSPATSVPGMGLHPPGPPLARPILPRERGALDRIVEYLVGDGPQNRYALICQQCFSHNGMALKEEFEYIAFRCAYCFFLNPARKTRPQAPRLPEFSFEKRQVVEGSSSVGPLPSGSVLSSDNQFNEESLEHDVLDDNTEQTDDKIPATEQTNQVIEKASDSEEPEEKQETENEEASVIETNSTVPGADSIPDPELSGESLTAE", "log2 fold change": -0.013}, {"target": "LDAH isoform 2 (UniProt Q9H6V9)", "log2 fold change": 0.04}, {"target": "IL27RA (UniProt Q6UWB1)", "log2 fold change": -0.023}, {"target": "KIF2C (UniProt Q99661)", "log2 fold change": 0.142}, {"target": "LAMP2 (UniProt P13473)", "log2 fold change": -0.026}, {"target": "LMNB2 (UniProt Q03252)", "sequence (Q03252 whole entry, looked up)": "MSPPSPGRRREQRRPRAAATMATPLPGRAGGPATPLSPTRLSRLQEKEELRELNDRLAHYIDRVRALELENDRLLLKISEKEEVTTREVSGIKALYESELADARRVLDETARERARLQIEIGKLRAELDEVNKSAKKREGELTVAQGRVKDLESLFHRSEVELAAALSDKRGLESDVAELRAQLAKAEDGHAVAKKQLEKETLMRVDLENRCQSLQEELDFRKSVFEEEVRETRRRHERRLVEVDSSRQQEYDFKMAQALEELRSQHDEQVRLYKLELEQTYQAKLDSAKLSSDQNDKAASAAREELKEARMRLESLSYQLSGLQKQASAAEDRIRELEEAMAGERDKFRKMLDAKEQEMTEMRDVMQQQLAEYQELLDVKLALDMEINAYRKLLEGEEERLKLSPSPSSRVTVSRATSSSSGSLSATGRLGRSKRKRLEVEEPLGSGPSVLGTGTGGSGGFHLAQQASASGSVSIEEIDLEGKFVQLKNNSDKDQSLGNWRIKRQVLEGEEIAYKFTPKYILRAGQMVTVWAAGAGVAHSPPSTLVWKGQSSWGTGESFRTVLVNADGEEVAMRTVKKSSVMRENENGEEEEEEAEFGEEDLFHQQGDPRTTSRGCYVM", "log2 fold change": -0.009}, {"target": "MAP1LC3B2 (UniProt A6NCE7)", "log2 fold change": 0.032}, {"target": "METAP1D (UniProt Q6UB28)", "log2 fold change": 0.006}, {"target": "LIMD1 (UniProt Q9UGP4)", "log2 fold change": 0.004}, {"target": "MED17 (UniProt Q9NVC6)", "log2 fold change": -0.081}, {"target": "KIF3A (UniProt Q9Y496)", "log2 fold change": 0.003}, {"target": "IKZF1 (UniProt Q13422)", "log2 fold change": -0.052}, {"target": "KSR1 (UniProt Q8IVT5)", "sequence (Q8IVT5 whole entry, looked up)": "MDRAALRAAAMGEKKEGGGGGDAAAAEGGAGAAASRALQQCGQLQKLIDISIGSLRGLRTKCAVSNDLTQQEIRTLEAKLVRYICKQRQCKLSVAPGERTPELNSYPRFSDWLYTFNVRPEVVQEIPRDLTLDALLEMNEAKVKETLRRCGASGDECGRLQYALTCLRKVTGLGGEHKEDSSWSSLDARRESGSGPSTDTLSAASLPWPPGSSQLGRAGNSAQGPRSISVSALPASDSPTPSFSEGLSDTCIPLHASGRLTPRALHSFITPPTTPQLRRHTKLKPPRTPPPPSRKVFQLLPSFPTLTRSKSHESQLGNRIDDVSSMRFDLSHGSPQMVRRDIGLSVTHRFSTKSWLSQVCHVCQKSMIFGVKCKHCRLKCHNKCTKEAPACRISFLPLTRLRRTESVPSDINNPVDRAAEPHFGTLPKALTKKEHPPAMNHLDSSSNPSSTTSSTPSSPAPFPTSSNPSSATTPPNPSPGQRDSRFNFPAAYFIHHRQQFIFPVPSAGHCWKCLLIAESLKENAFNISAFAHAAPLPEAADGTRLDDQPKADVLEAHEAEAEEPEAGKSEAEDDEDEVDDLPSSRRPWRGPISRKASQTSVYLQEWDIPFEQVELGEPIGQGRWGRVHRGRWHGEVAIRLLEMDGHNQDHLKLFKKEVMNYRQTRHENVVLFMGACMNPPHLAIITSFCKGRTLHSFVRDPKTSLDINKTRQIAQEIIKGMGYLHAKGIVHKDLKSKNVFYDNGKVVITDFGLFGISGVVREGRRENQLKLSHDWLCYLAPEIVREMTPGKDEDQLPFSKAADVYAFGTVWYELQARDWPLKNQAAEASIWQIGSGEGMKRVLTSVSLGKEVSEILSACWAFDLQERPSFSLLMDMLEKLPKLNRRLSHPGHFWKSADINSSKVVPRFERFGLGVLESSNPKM", "log2 fold change": 0.081}, {"target": "MAIP1 (UniProt Q8WWC4)", "log2 fold change": 0.048}, {"target": "LPGAT1 (UniProt Q92604)", "sequence (Q92604 whole entry, looked up)": "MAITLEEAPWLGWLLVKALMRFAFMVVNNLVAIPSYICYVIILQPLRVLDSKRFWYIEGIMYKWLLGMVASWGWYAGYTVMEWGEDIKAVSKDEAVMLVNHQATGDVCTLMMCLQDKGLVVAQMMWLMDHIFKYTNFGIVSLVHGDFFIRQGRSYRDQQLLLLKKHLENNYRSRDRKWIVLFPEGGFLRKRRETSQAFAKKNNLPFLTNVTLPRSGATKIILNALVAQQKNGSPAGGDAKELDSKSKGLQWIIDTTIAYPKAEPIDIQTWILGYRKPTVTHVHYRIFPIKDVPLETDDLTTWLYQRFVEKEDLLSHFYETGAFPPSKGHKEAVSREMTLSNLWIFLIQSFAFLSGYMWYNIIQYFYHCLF", "log2 fold change": 0.026}, {"target": "LTO1 (UniProt Q8WV07)", "sequence (Q8WV07 whole entry, looked up)": "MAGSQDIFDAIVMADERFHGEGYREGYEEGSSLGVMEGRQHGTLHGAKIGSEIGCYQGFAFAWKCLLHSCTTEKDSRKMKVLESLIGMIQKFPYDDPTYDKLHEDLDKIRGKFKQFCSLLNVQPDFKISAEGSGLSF", "log2 fold change": -0.016}, {"target": "LARP4 isoform 4 (UniProt Q71RC2)", "sequence (Q71RC2 whole entry, looked up)": "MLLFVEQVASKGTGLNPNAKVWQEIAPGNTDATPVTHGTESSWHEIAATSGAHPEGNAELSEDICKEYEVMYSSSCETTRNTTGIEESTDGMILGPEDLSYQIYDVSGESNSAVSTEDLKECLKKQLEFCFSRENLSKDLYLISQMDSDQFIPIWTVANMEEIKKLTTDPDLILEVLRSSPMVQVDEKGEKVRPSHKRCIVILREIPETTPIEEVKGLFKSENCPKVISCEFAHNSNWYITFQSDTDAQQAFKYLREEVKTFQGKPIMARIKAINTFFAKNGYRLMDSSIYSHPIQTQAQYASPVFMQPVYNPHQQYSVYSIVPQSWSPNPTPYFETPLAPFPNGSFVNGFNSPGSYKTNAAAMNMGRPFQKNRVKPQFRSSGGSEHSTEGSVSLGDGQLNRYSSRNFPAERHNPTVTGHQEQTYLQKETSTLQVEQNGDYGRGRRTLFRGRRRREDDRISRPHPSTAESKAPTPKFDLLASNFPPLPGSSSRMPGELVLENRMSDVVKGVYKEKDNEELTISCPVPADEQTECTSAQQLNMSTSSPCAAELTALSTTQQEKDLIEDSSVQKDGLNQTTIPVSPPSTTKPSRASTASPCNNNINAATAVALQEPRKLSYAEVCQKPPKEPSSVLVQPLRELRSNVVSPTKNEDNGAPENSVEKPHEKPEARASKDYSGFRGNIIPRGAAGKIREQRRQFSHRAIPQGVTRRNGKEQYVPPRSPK", "log2 fold change": 0.086}, {"target": "IMMP1L (UniProt Q96LU5)", "log2 fold change": -0.037}, {"target": "LRBA (UniProt P50851)", "log2 fold change": 0.018}, {"target": "LMBRD2 (UniProt Q68DH5)", "log2 fold change": 0.021}, {"target": "MAP2K2 (UniProt P36507)", "log2 fold change": -0.074}, {"target": "ITM2B (UniProt Q9Y287)", "log2 fold change": 0.098}, {"target": "IPO13 (UniProt O94829)", "sequence (O94829 whole entry, looked up)": "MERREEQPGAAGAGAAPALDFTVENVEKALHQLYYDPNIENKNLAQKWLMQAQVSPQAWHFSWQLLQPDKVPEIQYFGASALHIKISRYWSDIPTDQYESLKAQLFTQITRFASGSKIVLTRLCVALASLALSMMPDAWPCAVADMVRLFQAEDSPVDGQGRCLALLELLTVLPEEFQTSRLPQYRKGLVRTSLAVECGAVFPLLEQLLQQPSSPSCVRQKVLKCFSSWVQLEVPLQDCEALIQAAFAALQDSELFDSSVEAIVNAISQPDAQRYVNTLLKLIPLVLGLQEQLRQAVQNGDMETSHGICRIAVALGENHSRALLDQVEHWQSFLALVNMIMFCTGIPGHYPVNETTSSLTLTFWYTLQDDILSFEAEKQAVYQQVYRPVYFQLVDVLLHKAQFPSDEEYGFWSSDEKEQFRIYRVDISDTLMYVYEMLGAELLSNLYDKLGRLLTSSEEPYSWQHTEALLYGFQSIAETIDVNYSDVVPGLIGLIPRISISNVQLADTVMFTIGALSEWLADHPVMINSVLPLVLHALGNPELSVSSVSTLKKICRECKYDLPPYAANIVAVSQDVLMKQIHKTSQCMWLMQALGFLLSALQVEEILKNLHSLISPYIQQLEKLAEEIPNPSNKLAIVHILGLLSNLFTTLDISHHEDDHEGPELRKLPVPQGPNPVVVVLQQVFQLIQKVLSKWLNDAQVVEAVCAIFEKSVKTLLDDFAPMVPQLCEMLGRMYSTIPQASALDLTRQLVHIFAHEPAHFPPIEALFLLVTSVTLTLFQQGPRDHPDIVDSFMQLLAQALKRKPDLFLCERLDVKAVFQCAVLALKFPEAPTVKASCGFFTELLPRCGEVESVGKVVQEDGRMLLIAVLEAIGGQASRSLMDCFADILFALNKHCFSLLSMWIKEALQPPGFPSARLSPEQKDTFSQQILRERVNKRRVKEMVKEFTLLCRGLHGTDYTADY", "log2 fold change": 0.039}, {"target": "ILRUN (UniProt Q9H6K1)", "log2 fold change": 0.045}, {"target": "IRF2BPL (UniProt Q9H1B7)", "sequence (Q9H1B7 whole entry, looked up)": "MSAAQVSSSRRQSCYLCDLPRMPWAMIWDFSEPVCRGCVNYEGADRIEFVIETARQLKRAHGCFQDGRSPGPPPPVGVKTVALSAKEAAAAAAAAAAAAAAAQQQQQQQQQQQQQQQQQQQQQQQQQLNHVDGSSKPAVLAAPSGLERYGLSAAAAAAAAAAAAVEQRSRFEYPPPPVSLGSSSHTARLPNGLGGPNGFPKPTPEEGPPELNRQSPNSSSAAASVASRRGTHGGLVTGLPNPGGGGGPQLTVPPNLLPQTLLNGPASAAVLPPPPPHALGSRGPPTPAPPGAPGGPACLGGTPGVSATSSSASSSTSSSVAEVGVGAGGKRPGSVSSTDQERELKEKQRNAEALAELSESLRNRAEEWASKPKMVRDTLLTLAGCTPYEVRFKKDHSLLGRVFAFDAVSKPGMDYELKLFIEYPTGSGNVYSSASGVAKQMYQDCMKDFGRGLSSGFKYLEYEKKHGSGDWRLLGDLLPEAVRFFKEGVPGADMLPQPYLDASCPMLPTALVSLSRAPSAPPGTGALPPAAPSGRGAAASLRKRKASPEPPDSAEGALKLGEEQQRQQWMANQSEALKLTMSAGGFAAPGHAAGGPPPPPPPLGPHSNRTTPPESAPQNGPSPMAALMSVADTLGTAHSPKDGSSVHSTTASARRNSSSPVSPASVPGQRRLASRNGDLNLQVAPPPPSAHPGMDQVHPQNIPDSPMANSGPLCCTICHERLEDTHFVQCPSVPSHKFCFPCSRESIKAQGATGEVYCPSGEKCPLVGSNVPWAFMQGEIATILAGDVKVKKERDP", "log2 fold change": -0.06}, {"target": "LDLR (UniProt P01130)", "log2 fold change": 0.01}, {"target": "LUC7L3 (UniProt O95232)", "log2 fold change": 0.028}, {"target": "MAP2K7 isoform 4 (UniProt O14733)", "log2 fold change": 0.013}, {"target": "MDC1 (UniProt Q14676)", "log2 fold change": 0.075}, {"target": "MAP2K1 (UniProt Q02750)", "log2 fold change": 0.005}, {"target": "MARK3 (UniProt P27448)", "log2 fold change": 0.096}, {"target": "KIF21A isoform 4 (UniProt Q7Z4S6)", "log2 fold change": 0.175}, {"target": "LEMD3 (UniProt Q9Y2U8)", "log2 fold change": 0.026}, {"target": "KDM5D isoform 3 (UniProt Q9BY66)", "log2 fold change": 0.198}, {"target": "IK (UniProt Q13123)", "log2 fold change": 0.197}, {"target": "KLC2 (UniProt Q9H0B6)", "log2 fold change": 0.036}, {"target": "INPP5B (UniProt P32019)", "log2 fold change": -0.151}]}, {"compound": "COC(=O)[C@H](CCSC)NC(=O)C1=C(C=C(C=C1)NC[C@H](CS)N)C2=CC=CC=C2", "assay": "log2 fold change, soluble protein after heating vs DMSO (PISA); higher = thermal stabilisation; K562 cells, 10 uM, 30 min; active = over 0.2 and 3.5 SD of the protein, either way, in both replicates (recomputed)", "procedure,_shortened": "as §1", "values": [{"target": "LTV1 (UniProt Q96GA3)", "log2 fold change": -0.061}, {"target": "LMNB1 (UniProt P20700)", "log2 fold change": 0.032}, {"target": "LNPK (UniProt Q9C0E8)", "log2 fold change": 0.039}, {"target": "LDAH isoform 2 (UniProt Q9H6V9)", "log2 fold change": -0.063}, {"target": "IL27RA (UniProt Q6UWB1)", "log2 fold change": 0}, {"target": "KIF2C (UniProt Q99661)", "log2 fold change": -0.092}, {"target": "LAMP2 (UniProt P13473)", "log2 fold change": 0.062}, {"target": "LMNB2 (UniProt Q03252)", "log2 fold change": 0.049}, {"target": "MAP1LC3B2 (UniProt A6NCE7)", "log2 fold change": -0.048}, {"target": "METAP1D (UniProt Q6UB28)", "log2 fold change": 0.006}, {"target": "LIMD1 (UniProt Q9UGP4)", "log2 fold change": 0.004}, {"target": "MED17 (UniProt Q9NVC6)", "log2 fold change": 0.055}, {"target": "KIF3A (UniProt Q9Y496)", "log2 fold change": 0.005}, {"target": "IKZF1 (UniProt Q13422)", "log2 fold change": -0.008}, {"target": "KSR1 (UniProt Q8IVT5)", "log2 fold change": 0.012}, {"target": "MAIP1 (UniProt Q8WWC4)", "log2 fold change": 0.008}, {"target": "LPGAT1 (UniProt Q92604)", "log2 fold change": 0.015}, {"target": "LTO1 (UniProt Q8WV07)", "log2 fold change": "-0.314 (active)"}, {"target": "LARP4 isoform 4 (UniProt Q71RC2)", "log2 fold change": -0.014}, {"target": "IMMP1L (UniProt Q96LU5)", "log2 fold change": -0.027}, {"target": "LRBA (UniProt P50851)", "log2 fold change": -0.002}, {"target": "LMBRD2 (UniProt Q68DH5)", "log2 fold change": -0.021}, {"target": "MAP2K2 (UniProt P36507)", "log2 fold change": 0.001}, {"target": "ITM2B (UniProt Q9Y287)", "log2 fold change": -0.096}, {"target": "IPO13 (UniProt O94829)", "log2 fold change": 0.033}, {"target": "ILRUN (UniProt Q9H6K1)", "log2 fold change": 0.121}, {"target": "IRF2BPL (UniProt Q9H1B7)", "log2 fold change": -0.027}, {"target": "LDLR (UniProt P01130)", "log2 fold change": 0.104}, {"target": "LUC7L3 (UniProt O95232)", "log2 fold change": -0.003}, {"target": "MAP2K7 isoform 4 (UniProt O14733)", "log2 fold change": -0.01}, {"target": "MDC1 (UniProt Q14676)", "log2 fold change": -0.067}, {"target": "MAP2K1 (UniProt Q02750)", "log2 fold change": 0.009}, {"target": "MARK3 (UniProt P27448)", "log2 fold change": 0.033}, {"target": "KIF21A isoform 4 (UniProt Q7Z4S6)", "log2 fold change": -0.072}, {"target": "LEMD3 (UniProt Q9Y2U8)", "log2 fold change": -0.075}, {"target": "KDM5D isoform 3 (UniProt Q9BY66)", "log2 fold change": -0.05}, {"target": "IK (UniProt Q13123)", "log2 fold change": 0.002}, {"target": "KLC2 (UniProt Q9H0B6)", "log2 fold change": -0.051}, {"target": "INPP5B (UniProt P32019)", "log2 fold change": 0.141}]}]}
